Measurements published in PubChem BioAssay (NCI).
About 83,000 compounds went through this panel and 20% of them were active in at least one assay; those are over-represented in the sample as a whole.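 Growth was measured after 48 h exposure to one concentration of compound in 96-well plates. Values under 10 count as active.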 The source made the active and inactive calls.

Test system: OVCAR-8 ovarian
Assay: NCI-60 one-dose screen, 48 h (100 = growth as untreated, 0 = no growth, -100 = all killed)
Details: 10 µM unless noted
Protocol: Growth inhibition of the OVCAR-8 human tumor cell line is measured as a screen for anti-cancer activity. Cells are grown in 96 well plates and exposed to the test compound for 48 hours. Compounds are tested at a single concentration, which is 10^-5 M for most compounds. The reported endpoint is percent growth (GI% or GIPRCNT), where numbers from 0 - 100% represent growth inhibition, and numbers from -100% - 0 represent cell death. For example, a value of 40 represents 60% growth inhibition. A value of 0 means no net growth occurred over the course of the experiment. A value of -40 indicates 40% of cells at the beginning of the experiment died by the end of the experiment. A value of -100 means all cells are dead at the end of the experiment.
NCI-60 Human Tumor Cell Lines Screen was performed using the standard one-dose NCI protocol, which is described in more detail at https://dtp.cancer.gov/discovery_development/nci-60/default.htm.
Compounds with GIPRCNT values below 10 were considered active. Activity score was based on GIPRCNT using the following formula: […]
Score is 0 for GIPRCNT values of 100 or above, 50 for GIPRCNT values of 0, and 100 for GIPRCNT values of -100.

SMILES	growth
O=C1c2cccc3cccc(c23)C(=O)N1CC#Cc1ccc2c3c(cccc13)C(=O)N(CCO)C2=O	86.5% (inactive)
Clc1cc(Cl)cc(Nc2ccc3c(OCCCN4CCOCC4)cccc3n2)c1	81.8% (inactive)
CC(C)=CCC[C@](C)(O)[C@H]1CC[C@]2(C)[C@@H]1CC[C@@H]1[C@@]3(C)C/C(=C/c4ccc(Br)cc4)C(=O)C(C)(C)[C@@H]3CC[C@]12C	84.5% (inactive)
C=C1CC[C@@H](C(=O)OC)Cc2nc(C)ccc21	102% (inactive)
c1ccc(C2Cc3ccccc3C2=NC2CCCCC2)cc1 (stereo not given)	107% (inactive)
CCN(CC)c1ccc(/C=C/c2cc(C)c3ccccc3n2)cc1	75.1% (inactive)
COc1ccc2[nH]c(-c3ccc(Cl)cc3)cc(=O)c2c1	103% (inactive)
Nc1c2c(nc3ccc(Br)cc13)CC(c1ccccc1)CC2=O (stereo not given)	44.7% (inactive)
Clc1ccc2c(NCCNc3nc(-c4ccccc4)cc(-c4ccccc4)n3)ccnc2c1	-70.6% (active)
O=C1c2cc3c(cc2-c2c1c1ccc(Cl)cc1c(=O)n2C[C@H](O)[C@@H](O)[C@H](O)CO)OCO3	1.03% (active)
Cc1ccc(-c2ccc(Nc3ccccc3)nn2)cc1S(N)(=O)=O	94.1% (inactive)
COc1cccc(-c2nn(-c3ccccc3)cc2-c2ccnc(NCCCNS(=O)(=O)c3ccc(Cl)cc3)c2)c1	37.3% (inactive)
C=C(C)[C@@H]1CC[C@]2(C=NCCCNCCCCNCCCN)CC[C@]3(C)[C@H](CC[C@@H]4[C@@]5(C)CCCNC(C)(C)[C@@H]5CC[C@]43C)[C@@H]12	83.8% (inactive)
c1ccc2c(-c3nc(-c4c[nH]c5ncccc45)cs3)c[nH]c2c1	98.4% (inactive)
COc1cc(-c2nc(-c3ccccc3)c(-c3ccccc3)[nH]2)cc(OC)c1O	-0.964% (active)
COc1ccc(C2(Cl)c3ccccc3N(c3ccccc3)c3ccccc32)cc1	6.73% (active)
O=C1C(=O)N(CCCCn2cc(-c3ccccc3)nn2)c2ccccc21	103% (inactive)
COC(=O)[C@]12CC[C@@H](C)[C@H](C)[C@@H]1C1=CC[C@@H]3[C@@]4(C)C=C(O)C(=O)C(C)=C4CC[C@@]3(C)[C@]1(C)CC2	37.9% (inactive)
C=C(C)[C@@H]1CC[C@]2(C)[C@H](CC=C3[C@@H]4CC(C)(C)CC[C@]4(C=O)CC[C@]32C)[C@@]1(C)CCCN	77.8% (inactive)
CC(C)=CCC/C(C)=C/CC/C(C)=C/CSC[C@H](NC(=O)CCCCCN1CCN(C)CC1)C(=O)NC1CCCCCC1	80.7% (inactive)

SMILES	growth
COc1cnc2c(c1)C(=O)c1c-2n(CCCNCCN2CCOCC2)c(=O)c2cc([N+](=O)[O-])ccc12	2.29% (active)
C/C(=N\NC(=O)C(C)SC(C)C(=O)N/N=C(\C)c1cccnc1)c1cccnc1 (stereo not given)	109% (inactive)
Nc1ccc(Br)cn1	102% (inactive)
COc1cc(/C=C2\C(=O)N(CC(O)COc3cc(O)c4c(=O)cc(-c5ccccc5)oc4c3)c3ccccc32)cc(OC)c1O (stereo not given)	77% (inactive)
CCCCCCCC(=O)SCC/C=C/[C@@H]1CC(=O)NCc2cccc(n2)CN(Cc2ccc3ccccc3c2)CC(=O)N[C@@H](C(C)C)C(=O)O1	22.7% (inactive)
COc1ccc2c(c1)c(-c1nc(-c3c[nH]c4ncccc34)cs1)cn2CCN	70.5% (inactive)
Oc1ccc(CCC2CCCC(CCc3ccc(OCCF)cc3)N2)cc1 (stereo not given)	93.3% (inactive)
CC1c2ccccc2N(S(=O)(=O)c2ccccc2)C1C (stereo not given)	103% (inactive)
Nc1ncnc2nc(Br)[nH]c12	92.8% (inactive)
COc1ccc2[nH]cc(-c3nc(-c4c[nH]c5ncccc45)cs3)c2c1	44.8% (inactive)
COC(=O)c1cc(=O)nc(N/N=C/c2ccc(C)cc2)s1	105% (inactive)
COC(=O)[C@]12CC[C@@H](C(C)=O)[C@@H]1[C@H]1CC[C@@H]3[C@@]4(C)C/C(=C/c5cccnc5)C(=O)C(C)(C)[C@@H]4CC[C@@]3(C)[C@]1(C)CC2	38.7% (inactive)
CC1(C)NC2=C(C(Nc3cccnc3)N1)C(c1ccc([N+](=O)[O-])cc1)C(C(=O)c1ccc(N=[N+]=[N-])cc1)O2 (stereo not given)	101% (inactive)
COc1cc(-c2cc3ncccc3c3[nH]c(=O)c4cccnc4c23)cc(OC)c1OC	35.9% (inactive)
COc1cc2[nH]c(C(=O)c3cc(OC)c(OC)c(OC)c3)c(N)c2cc1C#CCO	31.7% (inactive)
Nc1ccc(Cl)cn1	101% (inactive)
Cn1cc(-c2csc(-c3cn(CCNC(=O)OC(C)(C)C)c4ccc(F)cc34)n2)c2cccnc21	37.9% (inactive)
CC(Cc1ccco1)C(=O)NC(N)=O (stereo not given)	101% (inactive)
C=C(C)[C@@H]1CC[C@]2(C(=O)N3CCCNCC3)CC[C@]3(C)[C@H](CC[C@@H]4[C@@]5(C)CCC(=O)C(C)(C)[C@@H]5CC[C@]43C)[C@@H]12	95.6% (inactive)
C#Cc1cccc(NC(=O)C2CCCN(C(=O)CCl)C2)c1 (stereo not given)	30.1% [8.25 µM] (inactive)
